High-throughput results deposited in PubChem BioAssay by several laboratories.
Rv3671c protease: inhibits the M. tuberculosis serine protease Rv3671c; AID 2606; inhibition, % at 5.96 µM; P9WHR9; actives 0.048% (n = 320,000); in the data active = inhibition above about 38%;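 note: extracellular domain of Rv3671c used as enzyme; 0% = enzyme with DMSO and 100% = no enzyme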
Target sequence (P9WHR9 whole entry, looked up, the tested form may be a part): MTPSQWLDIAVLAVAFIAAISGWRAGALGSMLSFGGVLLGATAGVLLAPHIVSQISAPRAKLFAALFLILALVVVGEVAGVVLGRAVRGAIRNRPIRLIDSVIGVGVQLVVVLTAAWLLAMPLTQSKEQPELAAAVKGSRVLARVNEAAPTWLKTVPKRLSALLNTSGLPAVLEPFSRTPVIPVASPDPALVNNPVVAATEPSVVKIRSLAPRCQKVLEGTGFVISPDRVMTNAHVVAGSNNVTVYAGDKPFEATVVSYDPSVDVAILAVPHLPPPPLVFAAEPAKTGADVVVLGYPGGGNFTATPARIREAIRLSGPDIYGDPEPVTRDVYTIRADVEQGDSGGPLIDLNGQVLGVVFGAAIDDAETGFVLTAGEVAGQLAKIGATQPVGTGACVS
Mtb bLac sens: beta-lactam sensitization of Mtb H37Rv. M. tuberculosis H37Rv growth with meropenem, percent inhibition. inhibition, % at 25 µM. actives 0.27% (n = 330,000). AID 434955; call rule not given here;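 note: growth measured after seven days incubation then overnight dye step; 0% = bacteria only wells and 100% = bacteria with antibiotic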
FadD28 FP inh: inhibitors of Mycobacterium tuberculosis FadD28 bisubstrate binding; FadD28 bisubstrate probe binding, fluorescence polarization; inhibition, % at 12.5 µM; actives 0.22% (n = 360,000); in the data active = inhibition above about 8.5%, passing the limit was not always enough; inconclusive = no clear call, values can overlap the other calls
Mtb FBA inh: inhibitors of M. tuberculosis fructose-bisphosphate aldolase; P9WQA3; purified M. tuberculosis FBA, fluorescence read-out; inhibition, % at 1 µM; actives 2.3% (n = 360,000); in the data active = inhibition above about 27%;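 note: 0% = vehicle and 100% = reference inhibitor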
GDH-TPI counter: GDH-TPI coupled enzyme inhibition counter-screen; GDH-TPI coupled enzyme counterscreen, NADH absorbance; inhibition, % at 4.8 µM; actives 1.2% (n = 360,000); AID 588335; in the data active = inhibition above about 30%;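 note: 0% = DMSO wells and 100% = wells lacking the enzyme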
UGM FP inh: Mtb UDP-galactopyranose mutase inhibition; P9WIQ1; purified UGM, fluorescence polarization probe displacement; inhibition, % at 10 µM; actives 0.06% (n = 320,000); in the data active = inhibition above about 10%, passing the limit was not always enough; inconclusive = no clear call, values can overlap the other calls
Active calls of the source: *; ? = inconclusive; · = no result shown; + = active, no number. Only some compounds are listed: those with a hit (about 3.7% of all), similar ones and a draw of the others.

SMILES	Rv3671c protease	Mtb bLac sens	FadD28 FP inh	Mtb FBA inh	GDH-TPI counter	UGM FP inh
Cc1nc2nc(-c3ccc(Cl)cc3)cn2nc1C	12.6	-2.2	-2.3	141.6*	-4.8	-1.1
Nc1nc2c(C(=O)N3CCOCC3)nnn2c2ccccc12	7.1	-8.1	-1.7	116.7*	11.2	2.6
O=C(CCC1CCN(C(=O)CC2=CCCCC2)CC1)NCc1ccc(F)cc1	·	·	0.3	1.1	8.9	·
Cc1cc(=O)oc2cc(O)cc(O)c12	·	·	-1.9	196.2*	6.3	·
O=C(O)c1cccc2cc(-c3ccccc3)oc(=O)c12	0.0	5.6	·	19.6	8.2	-1.2
CCCCNC(=S)N/N=C/c1ccc(C)s1	0.9	97.7	-0.7	5.6	63.3*	0.8
COc1ccc(/C=C2\SC(=O)N(CC(=O)Nc3ccccc3O)C2=O)cc1OC	·	8.1	?	0.7	26.2	-1.0
COc1ccccc1Nc1nc(NCCCN(C)C)nc(N)c1[N+](=O)[O-]	2.6	0.9	-2.7	0.0	38.2*	-5.4
Cc1cc(OCC(=O)Nc2ccccn2)c2c(C)c(C)c(=O)oc2c1	2.2	1.3	-1.8	10.8	-6.3	2.5
O=c1c2ccccc2nc(/C=C/c2ccc(Br)cc2)n1CCCO	1.1	4.6	-3.3	0.0	21.9	-0.8
CCC(=O)Nc1ccc(NC(=S)NC(=O)/C=C/c2ccco2)cc1	4.0	6.4	-0.6	-2.6	47.5*	0.0
Cc1c(CCC(=O)O)c(=O)oc2cc(O)ccc12	-3.0	-8.2	-0.7	+	20.2	2.3
COc1ccc(S(=O)(=O)NC(=O)C2(C)CCN2C(=O)Cc2cc(C)cc(C)c2)cc1 (stereo not drawn)	·	·	-0.5	-2.7	10.6	·
O=c1c2ccccc2nc(/C=C/c2ccc(Br)cc2)n1CCO	-2.5	4.8	-1.0	2.7	35.4*	-0.4
CN(CC(=O)OCC(=O)NC(=O)c1cccn1C)S(=O)(=O)c1ccc(Cl)cc1	-4.8	1.0	-2.9	192.7*	6.8	2.1
O=C1Cc2cc(S(=O)(=O)Nc3ccc(N4CCOCC4)cc3)ccc2N1	4.5	-3.0	0.9	-3.3	0.9	-0.2
COCCNC(=O)C1CCCN(C(=O)c2ccc3c(c2)C(C)(C)CCC3(C)C)CC1 (stereo not drawn)	·	·	-0.2	1.4	11.5	·
Cc1ccc(Nc2c(-c3ccc(N4CCOCC4)cc3)nc3ncccn23)cc1C	9.3	5.1	-0.6	1.3	7.2	-0.4
COc1cc(C2Oc3cc(C4Oc5cc(O)cc(O)c5C(=O)C4O)ccc3OC2CO)ccc1O (stereo not drawn)	3.6	5.0	-1.3	-2.4	35.8*	-2.4
O=C(CCCN1C(=O)/C(=C\c2cccs2)SC1=S)Nc1ccc(O)cc1C(=O)O	-10.0	8.7	3.5	-13.1	11.8	2.2
COc1ccc(/C=N/NC(=O)c2cc(C)oc2C)cc1OCc1ccccc1	-14.7	-0.3	-2.9	-1.2	32.4*	1.8
O=C1NC(=S)S/C1=C\c1ccc(SCc2ccco2)o1	18.2	0.7	45.2*	-5.1	14.6	1.9
COc1ccc(-c2cc(=O)c3ccccc3[nH]2)cc1	-5.6	-5.1	-3.6	11.8	11.2	0.6
O=C(CC12CC3CC(CC(C3)C1)C2)NCC(=O)OCc1cc(=O)oc2ccc3ccccc3c12	-12.2	73.3	-3.9	36.0*	8.8	7.1
CCCCCCCCCC(=O)N[C@@H]1c2cc(OC)c(OC)cc2C[C@H]1O	·	·	-1.8	2.4	4.5	·
SMILES	Rv3671c protease	Mtb bLac sens	FadD28 FP inh	Mtb FBA inh	GDH-TPI counter	UGM FP inh
NS(=O)(=O)c1ccc(CCNC(=O)c2cc(-c3ccccc3)nc3ccccc23)cc1	-11.6	4.4	-3.4	1.9	6.6	0.6
CCCCCCCCCCCCCCCC[n+]1cccc2ccccc21	0.7	16.7	16.6*	0.5	-1.1	0.5
Cc1nc(-c2cccc(S(=O)(=O)N3CCCCC3)c2)cs1	0.3	-9.3	-3.6	3.9	-10.3	1.9
CCCn1nc2cc(C(=O)N(CC)c3ccc(OC)cc3)ccc2c1OCC	-11.3	-0.8	-1.7	40.2*	0.0	2.9
CC(C)(C)c1ccc(NC(=O)C(=O)C2C(=O)Nc3ccccc32)cc1 (stereo not drawn)	4.2	28.7	27.4*	3.1	-0.9	-2.3
Clc1ccc2c(c1)[C@H]1OCC[C@H]1[C@@H](c1ccco1)N2	5.5	0.6	-2.1	38.2*	5.9	1.0
CCNc1nc2nc3ccc(C)cn3c(=O)c2cc1C(=O)NCC1CCCO1 (stereo not drawn)	-5.4	5.5	-2.0	+	-2.7	1.9
CN(C)c1nc(-c2ccccc2)cc(C(F)(F)F)c1C#N	-7.0	-7.7	-0.5	7.2	-2.8	3.0
COc1cccc(/C=C(\C#N)c2nc3ccccc3[nH]2)c1OCC(=O)O	-6.7	2.8	-1.3	4.7	35.0*	4.2
CSCC[C@H](NC(=O)CCn1nnc2ccccc2c1=O)C(=O)O	0.3	-6.4	-2.6	-7.6	-1.7	2.0
Cc1ccc(-c2nc3ccccc3s2)cc1S(=O)(=O)N1CCCC1	-9.0	-4.3	-5.5	0.7	6.1	5.3
COc1cc(OC)cc(C(=O)N[C@H](C(=O)OCc2cc(=O)oc3cc(C)ccc23)C(C)C)c1	-8.7	0.0	-1.8	-0.2	6.5	0.4
CC(c1ccco1)N(C(=O)c1ccccc1NS(=O)(=O)c1ccc(Cl)c([N+](=O)[O-])c1)c1ccccn1 (stereo not drawn)	-14.3	-2.1	0.5	2.8	32.1*	-1.7
COc1ccc(-c2cc3c(c4c2ccn4C)C2CCC3O2)cc1OC (stereo not drawn)	·	·	0.3	-0.4	·	·
CCN(CC)Cc1c[nH]c2c(C(=O)OC)cccc12	-7.2	9.2	-1.9	67.0*	19.7	·
Cc1cc(C(=O)NCCN2CCOCC2)c2ccccc2n1	-6.5	-7.7	1.2	3.8	14.6	1.4
CC(=O)c1ccc(OCCCC(=O)Nc2cc(S(=O)(=O)N3CCCCC3)ccc2C)cc1	·	·	1.4	0.6	4.6	·
CCN1c2ccccc2-c2nc3ccccc3n2C1c1ccncc1 (stereo not drawn)	2.8	-14.3	-4.1	13.6	12.4	-0.7
CCOC(=O)c1c(C)oc2ccc(OCC(=O)C(C)(C)C)cc12	-2.8	-5.7	-2.7	-2.3	3.5	-1.8
COc1ccc(/C=N/NC(=O)c2ccco2)cc1OCc1ccccc1	4.1	-10.6	-2.6	-1.6	39.5*	1.6
CN1CCN(c2cc(-c3ccc4ccccc4c3)nc3ccnn23)CC1	·	·	-7.1	10.5	11.9	·
Cc1ccsc1C(=O)N1CCC1(C)C(=O)NS(=O)(=O)c1cccc(F)c1 (stereo not drawn)	·	·	-3.1	-1.9	-5.3	·
CCOC(=O)Cc1cc(=O)n2[nH]c(-c3ccccc3)cc2n1	3.7	8.5	-2.9	22.2	3.9	-1.3
O=c1cc(-c2ccc(O)cc2)oc2ccc(O)cc12	1.0	-4.7	-0.6	3.6	37.4*	4.1
COc1ccc(-n2c(/C=C(\C)O)nc(=O)c3c(C)cc(C)nc32)cc1	-6.9	26.8	1.0	5.6	59.4*	0.2
CCc1ccc(-c2ccc(C(=O)O)c(C)n2)cc1	0.6	-0.1	-0.1	5.4	11.4	1.4
Cc1cc(N/N=C/c2ccc(O)cc2O)nc(-n2nc(C)cc2C)n1	-7.2	99.5	-0.5	-0.4	35.9*	0.0
COc1ccc([C@H]2C[C@H](n3cc(C4CC4)nn3)[C@@H](O)CN2CC2CCCCC2)cc1	·	·	-4.2	-0.5	1.0	·
